Here are results for eight compounds from PubChem BioAssay (Tox21).

“And” between values parts separate entries of the source, which are not always exact repeats. Identical values can stand only once. Inconclusive results are not listed. More than one record can exist for a structure, and the calls need not agree. The source made the active and inactive calls. Unless noted, the call rests on the fitted dose curve; in most records, active means well fitted curve in the direction sought with a large enough effect in the repeat runs; inconclusive means weak or mixed curves; inactive means no such curve, though single readings can be large; an effect the other way counts as inactive or inconclusive.

The nature of test [1]: qHTS assay to test for compound auto fluorescence at 535 nm (green) in HEK293 cells (AID 720680). A general note: In qHTS, concentration-response curves come from the screen itself.
Test [2] in a line: qHTS assay to test for compound auto fluorescence at 460 nm (blue) in HEK293 cell free culture (AID 720681). The gist of the method: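 Test compounds were pinned into cell-free culture medium (DMEM with 10% FBS) and fluorescence was read directly at Ex/Em 405/460 nm. Signals were expressed as fluorescence equivalents of triamterene, with DMSO vehicle as control.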
The nature of test [3]: qHTS assay to test for compound auto fluorescence at 535 nm (green) in HEK293 cell free culture (AID 720682). The gist of the method: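 Cell-free medium (DMEM, 10% FBS) receives compound or DMSO by pintool. Plate read directly at Ex 485/Em 535 nm. Signal converted to fluorescein equivalency.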
A short description of test [4]: qHTS assay to test for compound auto fluorescence at 590 nm (red) in HEK293 cell free culture (AID 720683). The gist of the method: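 Tox21 10K library compounds were pinned into cell-free DMEM with 10% FBS and fluorescence was read at excitation 540 nm. Activity is expressed as Rose Bengal sodium equivalency.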
The nature of test [5]: qHTS assay to test for compound auto fluorescence at 590 nm (red) in HepG2 cell free culture (AID 720684). The gist of the method:
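Ex 540 / Em 590 nm read of compound in cell-free MEM (10% FBS). Rose Bengal sodium reference.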

Test [6] in a line: qHTS assay to test for compound auto fluorescence at 460 nm (blue) in HepG2 cell free culture (AID 720685). The gist of the method: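 Cell-free plates of MEM plus 10% FBS received 23 nL compound or DMSO vehicle; blue-channel (405/460 nm) intensity scored against triamterene as reference fluorophore.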
Test [7] in a line: qHTS assay to test for compound auto fluorescence at 535 nm (green) in HepG2 cell free culture (AID 720686).
The nature of test [8]: qHTS assay to test for compound auto fluorescence at 460 nm (blue) in HepG2 cells (AID 720687). The gist of the method:
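Cells (2,000/well in MEM with 10% FBS) attached overnight at 37 C, then were exposed to compound or DMSO for 1 hr at 37 C, 5% CO2. Fluorescence read at Ex/Em 405/460 nm, expressed as triamterene-equivalent signal.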

Test [9] has as its target Glucocorticoid receptor (Homo sapiens) (UniProt P04150). The experiment in a line: qHTS assay to identify small molecule agonists of the glucocorticoid receptor (GR) signaling pathway (AID 720691; active means well fitted activation curve with a large enough effect in the signal ratio in the repeat runs, not every such curve was filed as active; the % refers to the signal ratio). The gist of the method: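 A HeLa cervical cancer line expressing GR and a glucocorticoid response element-driven beta-lactamase gene is treated with compounds for 18 h; LiveBLAzer B/G FRET substrate is then applied and fluorescence read.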

Test [10] shares this target. The experiment in a line: qHTS assay to identify small molecule antagonists of the glucocorticoid receptor (GR) signaling pathway (AID 720692; active means well fitted inhibition curve with a large enough effect in the signal ratio in the repeat runs, not every such curve was filed as active; the % refers to the signal ratio). The gist of the method:
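GRE-bla HeLa line, dex-stimulated (5 nM final). Compound exposure 18 h, 37 C. Beta-lactamase FRET read after 2 h RT substrate.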

Test [11] is described as follows: qHTS assay to identify small molecule antagonists of the glucocorticoid receptor (GR) signaling pathway - cell viability counter screen (AID 720693). Further: nearly all actives have a fitted effect of over 55% in size.
Test [12] is described as follows: qHTS assay for identifying genotoxic compounds that show differential cytotoxicity against isogenic chicken DT40 cell lines with known DNA damage response pathways - wild type cell line (AID 743012). Further: nearly all actives have a fitted effect of over 60% in size. Further: potency means the concentration at half of the fitted maximal effect. The gist of the method:
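300 wt DT40 cells/well; cpd (DMSO) pintool-transferred after ~0.5 h at 37 C/5% CO2; 40 h incubation; CellTiter-Glo added, 30 min RT; luminescence read.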

Test [13] can be described thus: qHTS assay for identifying genotoxic compounds that show differential cytotoxicity against isogenic chicken DT40 cell lines with known DNA damage response pathways - Rev3 mutant cell line (AID 743014). Further: nearly all actives have a fitted effect of over 55% in size. Further: potency means the concentration at half of the fitted maximal effect.
A short description of test [14]: qHTS assay for identifying genotoxic compounds that show differential cytotoxicity against isogenic chicken DT40 cell lines with known DNA damage response pathways - Rad54/Ku70 mutant cell line (AID 743015). Further: nearly all actives have a fitted effect of over 60% in size. Further: potency means the concentration at half of the fitted maximal effect.
Test [15] can be described thus: qHTS assay to identify small molecule antagonists of the androgen receptor (AR) signaling pathway - cell viability counter screen (AID 743033; further: nearly all actives have a fitted effect of over 45% in size).
A short description of test [16]: qHTS assay to identify small molecule antagonists of the androgen receptor (AR) signaling pathway using the MDA cell line - cell viability counter screen (AID 743041; further: nearly all actives have a fitted effect of over 45% in size). The gist of the method: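 In this qHTS counter assay, fluorescence intensity after CellTiter-Fluor addition indicated viability of MDA-kb2 AR-luc cells given compounds and R1881 for 16 h at 37C.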
On the % scale 0 is the no-effect control and ±100 the full control effect.

Glucocorticoid receptor (Homo sapiens), sequence (P04150 whole entry, looked up): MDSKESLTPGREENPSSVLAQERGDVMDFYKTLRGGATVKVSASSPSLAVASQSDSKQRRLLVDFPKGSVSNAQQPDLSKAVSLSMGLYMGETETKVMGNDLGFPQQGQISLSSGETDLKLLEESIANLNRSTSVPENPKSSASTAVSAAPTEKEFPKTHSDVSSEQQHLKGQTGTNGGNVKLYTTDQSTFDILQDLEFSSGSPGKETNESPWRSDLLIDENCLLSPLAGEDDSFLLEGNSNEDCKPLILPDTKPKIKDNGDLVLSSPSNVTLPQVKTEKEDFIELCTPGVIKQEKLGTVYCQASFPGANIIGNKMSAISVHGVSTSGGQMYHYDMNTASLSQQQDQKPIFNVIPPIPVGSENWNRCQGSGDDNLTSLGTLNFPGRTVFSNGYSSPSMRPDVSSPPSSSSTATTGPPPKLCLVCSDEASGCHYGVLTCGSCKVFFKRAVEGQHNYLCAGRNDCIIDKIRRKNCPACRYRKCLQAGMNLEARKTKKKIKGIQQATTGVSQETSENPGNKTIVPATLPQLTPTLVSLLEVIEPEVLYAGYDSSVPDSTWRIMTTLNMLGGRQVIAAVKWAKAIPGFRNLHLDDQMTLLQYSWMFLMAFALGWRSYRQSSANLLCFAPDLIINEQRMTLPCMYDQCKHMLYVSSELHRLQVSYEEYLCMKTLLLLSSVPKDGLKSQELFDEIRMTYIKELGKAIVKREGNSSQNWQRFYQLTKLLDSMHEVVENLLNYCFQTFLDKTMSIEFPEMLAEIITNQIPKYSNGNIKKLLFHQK

For the compound `CC(C)c1ccc(C(=O)N=C(N)N)cc1S(C)(=O)=O`, the result in test [1], in test [3], in test [4], in test [5] and in [7] was inactive. The Potency result in test [2], in [6], in test [8], in [9], in [10] and in [11] was “inactive” each time. The Potency result in [12], in test [13], in [14], in [15] and in test [16] was “inactive” in each case.

Take `CC(C)C(=O)OCCOc1ccccc1`: the call in [1], in test [3], in test [4], in test [5] and in test [7] was inactive. Also, the Potency entry in test [2], in test [6], in test [8], in test [9], in [10] and in test [11] was “inactive” each time. The Potency entry in test [12], in [13], in test [14], in test [15] and in test [16] was “inactive” in each case.

With `CC[C@H]1OC(=O)[C@H](C)[C@@H](O[C@H]2C[C@@](C)(OC)[C@@H](O)[C@H](C)O2)[C@H](C)[C@@H](O[C@@H]2O[C@H](C)C[C@H](N(C)C)[C@H]2O)[C@](C)(O)C[C@@H](C)/C(=N\OCOCCOC)[C@H](C)[C@@H](O)[C@]1(C)O`, the call in test [1], in test [3], in test [4], in test [5] and in test [7] was inactive. Besides, the Potency result in [2], in test [6], in test [8], in test [9], in test [10] and in test [11] was “inactive” throughout. Also, the Potency result in [15] and in test [16] was “inactive” throughout. In addition, the Potency result in test [12] is “inactive and 14.3 µM (active)”; in test [13] it was “inactive and 8.07 µM (active)”; in [14], “inactive and 14.3 µM (active)”.

With `CC(C(=O)O)c1ccc(C(=O)c2cccs2)cc1` (stereo unspecified), in [1], the fluorescence, % of fluorescein was 0.0235% [at 18.6 µM] (inactive). In addition, the fluorescence, % of fluorescent control in test [2] is -0.0817% [at 18.6 µM] (inactive); in test [4] it was -0.0893% [at 18.6 µM] (inactive); in test [6], -0.005% [at 18.6 µM] (inactive); in [8] it was 0.0525% [at 18.6 µM] (inactive). Moreover, the activity change in test [3] was -0.0028% [at 18.6 µM] (inactive). The fluorescence, % of Rose Bengal in test [5] was -0.362% [at 18.6 µM] (inactive). Besides, the fluorescence, % of fluorescein control in test [7] was -0.0792% [at 18.6 µM] (inactive). Besides, the Potency entry in test [9], in [10], in [11], in [12], in [13] and in [14] was “inactive” throughout. Further, the Potency result in test [15] is “inactive”.

Turning to `O=C(O)c1cccc(Oc2ccccc2)c1`, the result in test [1], in test [3], in [4], in [5] and in test [7] was inactive. The Potency entry in [2], in test [6], in [8], in [9], in test [10] and in test [11] was “inactive” each time. Further, the Potency entry in test [12], in test [13], in test [14] and in [16] was “inactive” throughout.

Regarding `C=CC(=O)O`, the result in test [1], in [3], in [4], in test [5] and in test [7] was inactive. The Potency result in test [2], in test [6], in test [8], in [9], in [10] and in test [11] was “inactive” throughout. In addition, the Potency entry in test [12], in [13], in test [14], in test [15] and in [16] was “inactive” each time.

With `CCSC(=O)N(CC)CC`, the outcome in test [1], in [3], in test [4], in [5] and in test [7] was inactive. The Potency entry in [2], in test [6], in test [8], in test [9], in test [10] and in test [11] was “inactive” each time. Moreover, the Potency entry in test [12], in [13], in test [14], in test [15] and in test [16] was “inactive” each time.

In the case of `CC(=O)N[C@@H](Cc1ccc(O)cc1)C(=O)O`, the compound was called inactive in [1], in [3], in test [4], in test [5] and in test [7]. Besides, the Potency entry in test [2], in [6], in test [8], in test [9], in test [10] and in test [11] was “inactive” throughout. Further, the Potency result in test [12], in [13], in test [14], in test [15] and in test [16] was “inactive” throughout.
